This note sets out measurements from ChEMBL document CHEMBL4296182, “CO-ADD screening of NIH NCI Diversity Set V”.

The Inhibition is the relative decrease from the control value, in per cent.

Each structure is given as a SMILES string. For part of these data: Potency and affinity values are given separately.

For one test, the system named is Staphylococcus aureus. Kind of test: Antibacterial activity against Staphylococcus aureus MRSA ATCC 43300 (CO-ADD:GP_020); MIC in CAMBH media using NBS plates, by Resazurin F(560/590). As to conditions: Concentration 20 uM, ASSAY_TEST Inhibition of Bacterial Growth, detection method Resazurin, Fluorescence (ex560/em590), MEDIA CAMHB, plate type 384well, CORNING #3640, time 18 hr. The class given is functional.

In the next test the test system is Acinetobacter baumannii. Description: Antibacterial activity against Acinetobacter baumannii ATCC 19606 (CO-ADD:GN_034); MIC in CAMBH media using NBS plates, by Resazurin F(560/590). The test is classed as functional. As to conditions: Concentration 20 uM, ASSAY_TEST Inhibition of Bacterial Growth, detection method Resazurin, Fluorescence (ex560/em590), MEDIA CAMHB, plate type 384well, CORNING #3640, time 18 hr.

A further test concerns Escherichia coli. Kind of test: Antibacterial activity against Escherichia coli ATCC 25922 (CO-ADD:GN_001); MIC in CAMBH media using NBS plates, by Resazurin F(560/590). The test is classed as functional. The note with it: Concentration 20 uM, ASSAY_TEST Inhibition of Bacterial Growth, detection method Resazurin, Fluorescence (ex560/em590), MEDIA CAMHB, plate type 384well, CORNING #3640, time 18 hr. In general terms: The colour change of resazurin is a common sign of viable cells or microbes.

Another test has as its system Klebsiella pneumoniae. As to conditions: Concentration 20 uM; ASSAY_TEST Inhibition of Bacterial Growth; detection method Absorption (OD600); MEDIA CAMHB; plate type 384well; NBS; CORNING #3640; time 18 hr.
Another test deals with Candida albicans. As to conditions: 20 µM.
The subject of another test is Cryptococcus neoformans. As to conditions: Concentration 20 uM; ASSAY_TEST Inhibition of Fungal Growth; detection method Resazurin; Absorption (OD600-OD570); plate type 384well; NBS; CORNING #3640.

Regarding `CC1CCC(C(C)C)C(NC(=O)c2ccncc2)C1` (centres undefined), the Inhibition was 7.04% with Staphylococcus aureus; -17.65% with Acinetobacter baumannii; 6.28% in the test on Escherichia coli; 10.65% in the test on Klebsiella pneumoniae; -0.85% in the test with Candida albicans; -11.13% with Cryptococcus neoformans.
`COC(=O)C(=Cc1ccccc1[N+](=O)[O-])C(=O)OC`: the Inhibition in the test on Staphylococcus aureus was -1.4%; with Acinetobacter baumannii, -8.17%; with Escherichia coli, 9.13%; in the test on Klebsiella pneumoniae, 10.58%; with Candida albicans, 9.98%; with Cryptococcus neoformans it was -18.32%.
Consider `CSc1cccc(NC(=O)Nc2ccccc2C(N)=O)c1`, for which the Inhibition in the test with Staphylococcus aureus is 1.7%; in the test with Acinetobacter baumannii it was 10.06%; in the test on Escherichia coli, 13.89%; with Klebsiella pneumoniae, 12.71%; in the test with Candida albicans it was -0.32%; with Cryptococcus neoformans, -13.91%.
As for `c1ccc(-c2nc(-c3nccc4ccccc34)oc2-c2ccccc2)cc1`, the Inhibition with Staphylococcus aureus is -13.7%; with Acinetobacter baumannii, -4.32%; in the test on Escherichia coli, -16.8%; in the test on Klebsiella pneumoniae it was -4.05%; in the test with Candida albicans, 15.1%; in the test on Cryptococcus neoformans, 12.09%.
`Nc1cc([N+](=O)[O-])ccc1N1C(=O)CCCC1=O`: the Inhibition with Staphylococcus aureus is 5.36%; in the test on Acinetobacter baumannii, 15.02%; in the test with Escherichia coli, -8.9%; in the test on Klebsiella pneumoniae, 10.57%; in the test with Candida albicans, 7.24%; in the test with Cryptococcus neoformans, -9.22%.
In the case of `NC(=O)c1ccc2c(c1)S(=O)(=O)c1ccccc1C2=O`, the Inhibition was 12.96% with Staphylococcus aureus; -8.12% in the test on Acinetobacter baumannii; -3.77% with Escherichia coli; 24.13% in the test on Klebsiella pneumoniae; 1.19% in the test on Candida albicans; -8.66% with Cryptococcus neoformans.
On to `Cl/N=C1/C=CC=C/C1=N/Cl`, for which the Inhibition in the test on Staphylococcus aureus was -18.23%; with Acinetobacter baumannii it was -7.09%; in the test on Escherichia coli it was 4.05%; in the test with Klebsiella pneumoniae it was -1.59%; in the test on Candida albicans it was -1.15%; with Cryptococcus neoformans, -1.81%.
Turning to `Cc1nnc2nc(-c3ccccc3)nc(-c3ccccc3)n12`, the Inhibition in the test on Staphylococcus aureus was -12.94%; with Acinetobacter baumannii it was 8.22%; in the test on Escherichia coli it was 2.26%; in the test with Klebsiella pneumoniae it was 4.14%; in the test on Candida albicans, 4.58%; with Cryptococcus neoformans, -11.59%.
On to `CC(C)(c1cc(Cl)c(O)c(CN2CCOCC2)c1)c1cc(Cl)c(O)c(CN2CCOCC2)c1`, for which the Inhibition with Staphylococcus aureus is -6.13%; in the test on Acinetobacter baumannii it was 0.12%; with Escherichia coli, 12.95%; with Klebsiella pneumoniae, 0.6%; in the test on Candida albicans, -1.62%; in the test with Cryptococcus neoformans it was -0.13%.
On to `CC(=O)NS(=O)(=O)c1ccc2sc(C)nc2c1`, for which the Inhibition in the test with Staphylococcus aureus was 3.75%; with Acinetobacter baumannii, -11.67%; in the test with Escherichia coli it was 8.35%; in the test with Klebsiella pneumoniae it was 5.23%; in the test on Candida albicans it was 3.43%; with Cryptococcus neoformans it was -4.98%.
With `Cc1cc2c(cc1C)NC1=C(O)C(c3cccc(O)c3)OC1=N2` (centres undefined), the Inhibition in the test with Staphylococcus aureus was 3.69%; in the test on Acinetobacter baumannii, 4.58%; in the test on Escherichia coli, -10.78%; in the test on Klebsiella pneumoniae, 28.82%; in the test with Candida albicans it was 3.61%; in the test with Cryptococcus neoformans it was -0.13%.
On to `CCOC(CNCc1cc(C)c2[nH]c3ccccc3c2c1C)OCC`, for which the Inhibition with Staphylococcus aureus was 11.65%; with Acinetobacter baumannii, -1.22%; with Escherichia coli, 3.76%; in the test on Klebsiella pneumoniae it was 8.4%; with Candida albicans it was 1.3%; in the test with Cryptococcus neoformans, -11.65%.
On to `Oc1ccccc1-c1nc2c3ccccc3c3ccccc3c2[nH]1`, for which the Inhibition was 17.7% in the test on Staphylococcus aureus; 0.13% in the test with Acinetobacter baumannii; 3.46% in the test on Escherichia coli; 14.09% in the test with Klebsiella pneumoniae; 6.21% with Candida albicans; -5.55% with Cryptococcus neoformans.
Consider `O=C1OCC/C1=C\c1ccc2c(c1)OCO2`, for which the Inhibition with Staphylococcus aureus was 9.07%; with Acinetobacter baumannii, -7.38%; in the test on Escherichia coli, 9.99%; with Klebsiella pneumoniae it was 4.4%; in the test with Candida albicans, 3.83%; with Cryptococcus neoformans it was 0.17%.
Take `Cc1ccn(C)c(=N)c1`: the Inhibition in the test with Staphylococcus aureus was 5.26%; in the test with Acinetobacter baumannii it was -6.78%; in the test with Escherichia coli, 8.42%; with Klebsiella pneumoniae it was 11.41%; in the test on Candida albicans it was 2.59%; in the test with Cryptococcus neoformans, -0.88%.
Regarding `CCOc1ccc(NC(=O)c2cc3ccccc3cc2O)cc1`, the Inhibition in the test on Staphylococcus aureus was -0.31%; with Acinetobacter baumannii it was -4.15%; in the test on Escherichia coli it was -2.29%; in the test with Klebsiella pneumoniae, 2.5%; in the test on Candida albicans, 7.38%; in the test with Cryptococcus neoformans, -4.09%.
`Cc1cc(NC(=O)Nc2cccc3ccccc23)no1`: the Inhibition in the test with Staphylococcus aureus was -11.32%; in the test on Acinetobacter baumannii, -7.4%; in the test on Escherichia coli it was 9.22%; with Klebsiella pneumoniae it was -0.15%; in the test on Candida albicans it was 8.31%; with Cryptococcus neoformans, -12.19%.
Regarding `Cc1nc2ccnn2c(O)c1CCc1ccccc1`, the Inhibition in the test on Staphylococcus aureus was 8.7%; in the test on Acinetobacter baumannii it was -8.36%; with Escherichia coli it was 1.1%; with Klebsiella pneumoniae it was 10.44%; with Candida albicans it was 5.45%; with Cryptococcus neoformans, -6.6%.
On to `CN(/N=N/c1[nH]cnc1C(=O)NN)C1CCCCC1`, for which the Inhibition is 8.69% in the test with Staphylococcus aureus; 8.54% in the test on Acinetobacter baumannii; -4.79% in the test with Escherichia coli; 11.56% with Klebsiella pneumoniae; 3.97% in the test with Candida albicans; -4.73% with Cryptococcus neoformans.
